# Screening data: PubChem BioAssay, National Center for Advancing Translational Sciences (NCATS)
# The sample as a whole holds a higher share of hits than the screen did.
# Methyltransferases – Primary Screen for Target Class Profiling of Small Molecule Inhibitors of Methyltransferases; purified enzyme, MTase-Glo SAH luminescence; stronger effect = lower value; calls only at 40 µM; hit rate 3.9% among 25,000; call rule not given here
#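 Each enzyme was reacted with SAM and its substrate, with compounds tested once at 40 uM; SAH formed was read by MTase-Glo luminescence.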
# MTase-Glo ctr – inhibits MTase-Glo coupling enzymes without methyltransferase; Potency, µM (doses to about 57.3 µM), actives largely listed as inhibitors; MTase-Glo coupled enzymes, SAH conversion luminescence, no MTase; hit rate 6% among 180; AID 1745851; shares compounds with Methyltransferases; active = well fitted inhibition curve with a large enough effect
# Calls only; – = inactive; + = active, no number.
SMILES,Methyltransferases,others
Cc1ccc(NC(=O)CSc2nnc3n(CCCOC(C)C)c(=O)c4ccccc4n23)cc1C,–,
CC(C)CCn1c(=O)c2ccccc2n2c(SCC(=O)NCc3ccccc3)nnc12,–,
CCc1ccccc1Nc1nn2c(=O)c3ccc(C(=O)NC4CCCCC4C)cc3nc2s1 (configuration not stated),–,
COc1ccc(-c2cc(C(O)C3CCCCN3)c3ccccc3n2)cc1 (configuration not stated),–,
C1=C(c2nc(-c3ccncc3)cc3c2ccn3Cc2cccnc2)CCOC1,+,MTase-Glo ctr=–
COc1cccc(Nc2ccnc(-c3nnc(C)n3C3CCCCC3)c2)c1,+,MTase-Glo ctr=–
CC(C)OCCCn1c(=O)c2ccccc2n2c(CCC(=O)Nc3cccc(Cl)c3)nnc12,–,
Cn1c(=O)c2ccc(C(=O)NC3CCCC3)cc2n2c(=O)n(CC(=O)NC3CCCC3)nc12,–,
Cc1ccc(Cc2c(C)nc3nc(SCC(=O)NCCN4CCNCC4)nn3c2C)cc1,–,
Cc1ccc(C(=O)Cn2nc3n(CCCOC(C)C)c(=O)c4ccccc4n3c2=O)cc1,–,
CCOC(=O)c1cc2n(n1)CC(C)(C(=O)NC1CCCC1)N(Cc1ccc(Cl)cc1)C2=O (configuration not stated),–,
O=C(CCc1nnc2n(Cc3ccc(Cl)cc3)c(=O)c3ccccc3n12)NCc1cccnc1,–,
c1ccc(CN2CCc3c(sc4ncnc(N5CCOCC5)c34)C2)cc1,+,MTase-Glo ctr=–
CC1(C(=O)NC2CCCCCC2)Cn2c(cc3ccccc32)C(=O)N1Cc1ccco1 (configuration not stated),–,
O=C(Cn1nc2nc(Nc3ccc(F)cc3)ccn2c1=O)Nc1ccccc1F,–,
CN1c2cc(C(=O)NC3CCCCCC3)ccc2C(=O)N2CCCC21 (configuration not stated),–,
COc1cccc([S+](=O)([O-])N2CCC3(C2)N=C(c2cccnc2)C(=O)N3)c1 (configuration not stated),+,MTase-Glo ctr=–
COc1cc(NC(=O)c2cccc(-n3cc(NC(=O)Nc4cccc(C)c4)cn3)c2)cc(OC)c1OC,–,
COc1cc(NC(=O)c2cc3n(n2)CC(C)(C(=O)NC2CCCCCC2)N(C)C3=O)cc(OC)c1 (configuration not stated),–,
c1ccc(Cn2cc(CN3CCN(c4ccncc4)CC3)c(-c3cc4ccccc4o3)n2)cc1,+,MTase-Glo ctr=–
Cc1cnc(-c2cccnc2)n1C1CCCN(CC2CCCCC2)C1 (configuration not stated),–,
Cc1ccc(CSc2nnc3n(CC(C)C)c(=O)c4cc(F)ccc4n23)cc1,–,
O=c1c2ccccc2n2c(-c3cc(Cl)ccc3O)nnc2n1Cc1ccccc1,–,
O=C(Nc1ccc(Oc2ccnc3[nH]ccc23)c(F)c1)c1cccn(-c2ccc(F)cc2)c1=O,–,
Cc1cc2c(cc3n2CC(C)(C(=O)NC2CCCCCCC2)N(Cc2ccccn2)C3=O)o1 (configuration not stated),–,
SMILES,Methyltransferases,others
CCCn1c(=O)c2ccc(C(=O)NC3CCCCC3)cc2n2c(=O)n(CC(=O)Nc3ccc(C)cc3)nc12,–,
CC1(C)CC[C@]2(C(=O)O)CC[C@]3(C)C(=CCC4[C@@]5(C)C[C@@H](O)[C@H](O)[C@@](C)(CO)C5CC[C@]43C)C2C1 (some centres not stated),–,
OCCN1CCN(CCCN2c3ccccc3Sc3ccc(Cl)cc32)CC1,–,
CCCn1c(=O)c2ccc(C(=O)NC3CCCC3)cc2n2c(SCC(=O)NC(C)(C)C)nnc12,–,
CC(C)NC(=O)c1ccc2c(=O)n(Cc3ccccc3)c3nn(Cc4ccc(Cl)cc4)c(=O)n3c2c1,–,
C[C@@H]1CC[C@]2(C(=O)O)CC[C@]3(C)C(=CCC4[C@@]5(C)C[C@@H](O)[C@H](O)[C@@](C)(CO)C5CC[C@]43C)C2[C@]1(C)O (some centres not stated),–,
COc1cccc(S(=O)(=O)N2CCC3(CCCCO3)CC2)c1,–,
CCCn1c(=O)c2ccc(C(=O)NC(C)C)cc2n2c(SCC(=O)Nc3ccc(C)cc3)nnc12,–,
COCCNc1cc(-c2noc([C@@H]3CCCN3CC(C)C)n2)ccn1,+,MTase-Glo ctr=–
OCc1ccccc1O[C@@H]1O[C@H](CO)[C@@H](O)[C@H](O)[C@H]1O,–,
CC1(C(=O)NCc2ccccc2)Cn2cnc(C(=O)NCc3ccccc3F)c2C(=O)N1C1CC1 (configuration not stated),–,
COc1ccc(-c2cc3n(n2)CC(C)(C(=O)NCc2ccccc2)N(c2ccc(Cl)cc2)C3=O)cc1 (configuration not stated),–,
COc1ccc(-c2nc(N3CCOCC3)cc3c2CN(Cc2ccccc2)C3=O)cn1,–,
CCCn1c(=O)c2cc(Cl)ccc2n2c(SCC(=O)Nc3ccc(C)cc3)nnc12,–,
